Assay results from PubChem BioAssay (NCATS).
Inconclusive results are not listed. Active and inactive are the calls of the source. Unless noted, calls follow the shape of the dose curve; as a rule, active = well fitted curve in the direction sought with a large enough effect; inconclusive = small, poorly fitted or top-dose-only effect, or another doubt; inactive = no such curve, though single readings can be large; an effect the other way counts as inactive or inconclusive.

Key:
[1] = S16 Schwann cell viability assay (CellTiter-Glo assay) (AID 624031); also: nearly all actives have a fitted effect of over 70% in size
How it was run: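 This viability control uses native rat S16 Schwann cells grown in DMEM plus 10% FBS. After a 24 h compound treatment at 37 °C, CellTiter-Glo luminescence reports ATP content, scaled against DMSO-treated and cell-free wells.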

7G8 = assay: qHTS profiling for inhibitors of Plasmodium falciparum proliferation (AID 504749); also: nearly all actives have a fitted effect of over 60% in size; details: P. falciparum in erythrocytes, SYBR Green DNA, 72 h; series mostly up to 28.7 µM
How it was run: (§1)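 Readout was DNA-dye fluorescence from lysed cultures, ex 485/em 535 nm. Parasitized red cells had grown 72 h with compound; data scaled between 0.29 uM artemisinin and DMSO wells and corrected using vehicle-only plates.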

CP201 = assay: as above; details: P. falciparum in erythrocytes, SYBR Green DNA, 72 h; series mostly up to 28.7 µM
How it was run: as §1

CP203 = assay: as above; details: P. falciparum in erythrocytes, SYBR Green DNA, 72 h; series mostly up to 28.7 µM
How it was run: as §1

CP215 = assay: as above; details: P. falciparum in erythrocytes, SYBR Green DNA, 72 h; series mostly up to 28.7 µM
How it was run: as §1

CP247 = assay: as above; details: P. falciparum in erythrocytes, SYBR Green DNA, 72 h; series mostly up to 28.7 µM
How it was run: as §1

CP268 = assay: as above; details: P. falciparum in erythrocytes, SYBR Green DNA, 72 h; series mostly up to 28.7 µM
How it was run: as §1

CP291 = assay: as above; details: P. falciparum in erythrocytes, SYBR Green DNA, 72 h; series mostly up to 28.7 µM
How it was run: as §1

CP297 = assay: as above; details: P. falciparum in erythrocytes, SYBR Green DNA, 72 h; series mostly up to 28.7 µM
How it was run: as §1

CP305 = assay: as above; details: P. falciparum in erythrocytes, SYBR Green DNA, 72 h; series mostly up to 28.7 µM
How it was run: as §1

CP325 = assay: as above; details: P. falciparum in erythrocytes, SYBR Green DNA, 72 h; series mostly up to 28.7 µM
How it was run: as §1

CP335 = assay: as above; details: P. falciparum in erythrocytes, SYBR Green DNA, 72 h; series mostly up to 28.7 µM
How it was run: as §1

DIV17 = assay: as above; details: P. falciparum in erythrocytes, SYBR Green DNA, 72 h; series mostly up to 28.7 µM
How it was run: as §1

GB4 = assay: as above; details: P. falciparum in erythrocytes, SYBR Green DNA, 72 h; series mostly up to 28.7 µM
How it was run: as §1

ICS = assay: as above; details: P. falciparum in erythrocytes, SYBR Green DNA, 72 h; series mostly up to 28.7 µM
How it was run: as §1

P93_24 = assay: as above; details: P. falciparum in erythrocytes, SYBR Green DNA, 72 h; series mostly up to 28.7 µM
How it was run: as §1

PAD = assay: as above; details: P. falciparum in erythrocytes, SYBR Green DNA, 72 h; series mostly up to 28.7 µM
How it was run: as §1

PC26 = assay: as above; details: P. falciparum in erythrocytes, SYBR Green DNA, 72 h; series mostly up to 28.7 µM
How it was run: as §1

[2] = S16 Schwann cell PMP22 intronic element beta-lactamase assay (AID 624044; calls by dose curve; also: nearly all actives have a fitted effect of over 15% in size); details: S16 rat Schwann cells, PMP22 element beta-lactamase FRET, 24 h; ratio activity, negative = inhibition: at 38.3 µM (top of the series)
How it was run: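 Rat S16 Schwann cells with beta-Lac driven by a PMP22 intronic element, compound-treated 24 h at 37 °C. LiveBLAzer FRET B/G read: 460 nm normalized to potassium clavulanate vs DMSO; 535 nm FRET as viability; concentration-effect curves classified.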

CP266 = assay: qHTS profiling for inhibitors of Plasmodium falciparum proliferation (AID 504749); also: nearly all actives have a fitted effect of over 60% in size; details: P. falciparum in erythrocytes, SYBR Green DNA, 72 h; series mostly up to 28.7 µM
How it was run: as §1

Measured: Potency
Potency is read from the fitted curve at half-maximal effect.

CC[C@H](C)[C@H]1O[C@]2(CC[C@@H]1C)C[C@@H]1C[C@@H](C/C=C(\C)[C@H](O[C@@H]3C[C@H](OC)[C@H](O[C@@H]4C[C@H](OC)[C@@H](O)[C@H](C)O4)[C@H](C)O3)[C@@H](C)/C=C/C=C3\CO[C@@H]4[C@H](O)C(C)=C[C@@H](C(=O)O1)[C@]34O)O2
active: [1] 12.8 µM | 7G8 2 µM | CP201 1.51 µM | CP203 1.51 µM | CP215 1.35 µM | CP247 1 µM | CP268 1.69 µM | CP291 1.51 µM | CP297 1.51 µM | CP305 1.69 µM | CP325 1.35 µM | CP335 1.35 µM | DIV17 2.13 µM | GB4 1.51 µM | ICS 1.26 µM | P93_24 1.26 µM | PAD 1.41 µM | PC26 1.2 µM

NCCCCC(N)C(=O)O (stereo not given)
not listed: CP297 | PC26
inactive: all other assays above

COc1cccc2c1C(=O)c1c(O)c3c(c(O)c1C2=O)C[C@@](O)(C(=O)CO)C[C@@H]3OC1CC(N)C(O)C(C)O1 (stereo not given in full)
inactive: [1]
active: [2] 0.354 µM | 7G8 0.316 µM | CP201 3.79 µM | CP203 4.78 µM | CP215 3.79 µM | CP247 2.24 µM | CP266 3.38 µM | CP268 3.79 µM | CP291 3.38 µM | CP297 1.9 µM | CP305 3.38 µM | CP325 3.79 µM | CP335 1.2 µM | DIV17 1.69 µM | GB4 1.69 µM | ICS 0.631 µM | P93_24 2 µM | PAD 2.24 µM | PC26 4.78 µM

O=C(O)c1ccc(N[C@@H]2OC[C@@H](O)[C@@H](O)[C@@H]2O)cc1
not listed: [2] | CP266
inactive: all other assays above

NC(=O)OC[C@@H]1[C@H](NC(=O)/C(=N/OCC(=O)O)c2csc(N)n2)C(=O)N1S(=O)(=O)O
not listed: CP268 | DIV17
inactive: all other assays above

CCN(CC)CC(=O)Nc1c(C)cc(C)cc1C
not listed: [1] | CP335
inactive: all other assays above

CNC(=O)C(N)CSC(C)C1=C(C)c2cc3[n-]c(cc4nc(cc5[n-]c(cc1n2)c(C)c5CCC(=O)O)C(CCC(=O)O)=C4C)c(C)c3C(C)SCC(N)C(=O)NC.[Fe+2] (stereo not given)
inactive: all assays above

OCC1OC(O)C(O)C(O)C1O (stereo not given)
not listed: CP291 | CP297 | CP325 | DIV17 | GB4 | PC26
inactive: all other assays above

OCC1O[C@H](Oc2ccc(O)cc2)C(O)C(O)C1O (stereo not given in full)
not listed: P93_24 | [2]
inactive: all other assays above

CCCCCCCCCCCCCCCC(=O)OC[C@H](O)[C@H]1OC[C@@H](O)[C@@H]1O
inactive: all assays above

CC1OC(OCC2OC(Oc3c(-c4ccc(OCCO)c(OCCO)c4)oc4cc(OCCO)cc(O)c4c3=O)C(O)C(O)C2O)[C@@H](O)C(O)C1O (stereo not given in full)
not listed: P93_24
inactive: all other assays above

OCC(CO)NC1C[C@](O)(CO)[C@@H](O)[C@H](O)[C@H]1O (stereo not given in full)
not listed: CP291 | CP266
inactive: all other assays above

CC1(C)SC2C(NC(=O)C(C(=O)O)c3ccccc3)C(=O)N2C1C(=O)O (stereo not given)
inactive: all assays above

O=[N+]([O-])O[C@H]1CO[C@H]2[C@@H]1OC[C@H]2O
inactive: all assays above

COc1cc2c(cc1O)CCN[C@@]21CS[C@H]2c3c(OC(C)=O)c(C)c4c(c3C(COC1=O)N1C2C2c3c(cc(C)c(OC)c3O)CC([C@@H]1O)N2C)OCO4 (stereo not given in full)
active: 7G8 0.0003 µM | CP201 0.0013 µM | CP203 0.0004 µM | CP215 0.0005 µM | CP247 0.0011 µM | CP266 0.0015 µM | CP268 0.0005 µM | CP291 0.0004 µM | CP297 0.0005 µM | CP305 0.0005 µM | CP325 0.0005 µM | CP335 0.0004 µM | GB4 0.0002 µM | ICS 0.0009 µM | P93_24 0.0009 µM | PC26 0.0013 µM
inactive: [1]

CC(=O)OCC(=O)[C@@]1(O)CCC2C3C[C@H](C)C4=CC(=O)C=CC4(C)C3C(O)CC21C (stereo not given in full)
inactive: all assays above

CN(C)CC/C=C1\c2ccccc2COc2ccc(CC(=O)O)cc21
not listed: CP335 | PC26
inactive: all other assays above

CC1(C)C2CC[C@]1(C)[C@@H](O)C2
inactive: all assays above

CCCCC(=O)OCC(=O)[C@]1(O)Cc2c(O)c3c(c(O)c2[C@H](OC2CC(NC(=O)C(F)(F)F)C(O)C(C)O2)C1)C(=O)c1c(OC)cccc1C3=O (stereo not given in full)
inactive: [1]
active: [2] 2.51 µM | 7G8 1.26 µM | CP201 4.78 µM | CP203 1.69 µM | CP215 4.78 µM | CP247 3.16 µM | CP266 1.69 µM | CP268 5.36 µM | CP291 4.26 µM | CP297 1.51 µM | CP305 4.78 µM | CP325 3.38 µM | CP335 1.51 µM | DIV17 1.51 µM | GB4 3.79 µM | ICS 0.794 µM | P93_24 2 µM | PAD 2.24 µM | PC26 1.51 µM

CN[C@H](C)CCC=C(C)C
inactive: [1] | [2]
active: 7G8 0.0501 µM | CP201 2.13 µM | CP203 0.601 µM | CP215 0.601 µM | CP247 0.398 µM | CP266 0.536 µM | CP268 1.51 µM | CP291 0.953 µM | CP297 0.601 µM | CP305 1.69 µM | CP325 0.757 µM | CP335 0.239 µM | DIV17 0.19 µM | GB4 0.135 µM | ICS 0.0447 µM | P93_24 0.251 µM | PAD 0.178 µM | PC26 0.19 µM

NC(C(=O)O)c1ccc(O)cc1 (stereo not given)
inactive: all assays above

CCCC(=O)O[C@]1(C(=O)COC(C)=O)CC[C@H]2C3C[C@H](F)C4=CC(=O)C=CC4(C)[C@@]3(F)[C@@H](O)CC21C (stereo not given in full)
active: 7G8 11.2 µM
not listed: DIV17 | GB4 | ICS | P93_24 | PAD | PC26 | [2]
inactive: all other assays above

CC(CCC(=O)O)C1CCC2C3C(=O)C[C@@H]4CC(=O)CC[C@@]4(C)C3CC(=O)[C@]12C (stereo not given in full)
not listed: CP335 | DIV17
inactive: all other assays above
